Reference: the supplement of paper PMC13380429

System: Vero E6 infected with SARS-CoV-2
Experiment: inhibition of SARS-CoV-2 cytopathic effect; higher = more antiviral protection, active = above 15
Conditions: 48 h

Measured: inhibition of SARS-CoV-2 cytopathic effect

CC(=O)OCC1=C(C(=O)O)N2C(=O)[C@@H](NC(=O)Cc3cccs3)[C@H]2SC1 [cephalothin]
inactive: 1 nM 0.91% | 8.33 nM 2.69% | 100 nM 1.37% | 833.33 nM -0.06% | 10000 nM 1.33%

N=C(N)NCCSSCCNC(=N)N [guanidinoethyldisulfide-bicarbonate]
inactive: 1 nM -2.83% | 8.33 nM -2.77% | 100 nM -1.91% | 833.33 nM -2.43% | 10000 nM -5.27%

CNc1nc(C)nc(N[C@H]2CCC[C@@H](C(=O)NCc3ccc(C#N)cc3C(F)(F)F)C2)n1
inactive: 1 nM 1.51% | 8.33 nM -1.43% | 100 nM -0.92% | 833.33 nM -0.12% | 10000 nM -2.39%

CC(C)[C@@H](C(=O)Nc1nccs1)c1ccc(Cl)cc1
inactive: 1 nM 0.5% | 8.33 nM 0.66% | 100 nM 1.05% | 833.33 nM 1.87% | 10000 nM 1.55%

CCCCC/N=c1\ccn(Cc2ccccc2)c2ccccc12
inactive: 1 nM -2.64% | 8.33 nM -0.49% | 100 nM -2.77% | 833.33 nM -0.71% | 10000 nM -9.28%

CC(=O)SCCC(=O)N1[C@H](C)CCC[C@@H]1C(=O)O [methiopril]
inactive: 1 nM -1.78% | 8.33 nM -1.6% | 100 nM 3.1% | 833.33 nM 0.4% | 10000 nM 1.04%

c1ccc(C2CN3CCSC3=N2)cc1 (stereo not given) [tetramisole]
inactive: 1 nM 0.71% | 8.33 nM 1.55% | 100 nM 0.335% | 833.33 nM 6.51% | 10000 nM 2.84%
